# Laboratory results taken from ChEMBL document CHEMBL1961873, “Compounds: GSK PKIS; Assays: Nanosyn kinase panel” (2012).
# How the values were obtained:
# [1] = biological target: Protein kinase C gamma type (Homo sapiens) (UniProt P05129); conditions: at 1 µM;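 note: each value is an averaged percent inhibition of the enzyme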
# [2] = biological target: T1, Protein kinase C iota type (Homo sapiens) (UniProt P41743); conditions: at 0.1 µM
# T1 sequence (whole entry): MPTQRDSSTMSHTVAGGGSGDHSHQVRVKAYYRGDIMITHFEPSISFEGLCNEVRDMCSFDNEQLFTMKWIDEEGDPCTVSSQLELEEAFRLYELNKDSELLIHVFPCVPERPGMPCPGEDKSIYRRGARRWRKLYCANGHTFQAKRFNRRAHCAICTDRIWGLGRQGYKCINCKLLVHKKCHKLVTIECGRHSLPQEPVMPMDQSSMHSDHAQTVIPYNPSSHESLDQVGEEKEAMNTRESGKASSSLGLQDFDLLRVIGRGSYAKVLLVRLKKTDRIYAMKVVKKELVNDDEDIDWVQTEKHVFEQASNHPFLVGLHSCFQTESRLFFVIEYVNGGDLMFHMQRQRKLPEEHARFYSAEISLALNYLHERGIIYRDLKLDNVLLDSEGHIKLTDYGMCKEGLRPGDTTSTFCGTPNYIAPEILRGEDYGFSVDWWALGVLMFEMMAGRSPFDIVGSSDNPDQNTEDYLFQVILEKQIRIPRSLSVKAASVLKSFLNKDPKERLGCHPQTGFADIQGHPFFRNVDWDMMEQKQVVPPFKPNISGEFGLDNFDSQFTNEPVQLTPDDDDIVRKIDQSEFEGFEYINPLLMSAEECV
# [3] = biological target: T1, Protein kinase C iota type (Homo sapiens); conditions: at 1 µM
# [4] = biological target: Protein kinase C theta type (Homo sapiens) (UniProt Q04759); conditions: at 0.1 µM
# [5] = biological target: Protein kinase C theta type (Homo sapiens) (UniProt Q04759); conditions: at 1 µM
# [6] = biological target: Protein kinase C beta type (Homo sapiens) (UniProt P05771); conditions: at 0.1 µM
# [7] = biological target: Protein kinase C beta type (Homo sapiens) (UniProt P05771); conditions: at 1 µM
# [8] = biological target: T2, Serine/threonine-protein kinase D1 (Homo sapiens) (UniProt Q15139); conditions: at 0.1 µM
# T2 sequence (whole entry): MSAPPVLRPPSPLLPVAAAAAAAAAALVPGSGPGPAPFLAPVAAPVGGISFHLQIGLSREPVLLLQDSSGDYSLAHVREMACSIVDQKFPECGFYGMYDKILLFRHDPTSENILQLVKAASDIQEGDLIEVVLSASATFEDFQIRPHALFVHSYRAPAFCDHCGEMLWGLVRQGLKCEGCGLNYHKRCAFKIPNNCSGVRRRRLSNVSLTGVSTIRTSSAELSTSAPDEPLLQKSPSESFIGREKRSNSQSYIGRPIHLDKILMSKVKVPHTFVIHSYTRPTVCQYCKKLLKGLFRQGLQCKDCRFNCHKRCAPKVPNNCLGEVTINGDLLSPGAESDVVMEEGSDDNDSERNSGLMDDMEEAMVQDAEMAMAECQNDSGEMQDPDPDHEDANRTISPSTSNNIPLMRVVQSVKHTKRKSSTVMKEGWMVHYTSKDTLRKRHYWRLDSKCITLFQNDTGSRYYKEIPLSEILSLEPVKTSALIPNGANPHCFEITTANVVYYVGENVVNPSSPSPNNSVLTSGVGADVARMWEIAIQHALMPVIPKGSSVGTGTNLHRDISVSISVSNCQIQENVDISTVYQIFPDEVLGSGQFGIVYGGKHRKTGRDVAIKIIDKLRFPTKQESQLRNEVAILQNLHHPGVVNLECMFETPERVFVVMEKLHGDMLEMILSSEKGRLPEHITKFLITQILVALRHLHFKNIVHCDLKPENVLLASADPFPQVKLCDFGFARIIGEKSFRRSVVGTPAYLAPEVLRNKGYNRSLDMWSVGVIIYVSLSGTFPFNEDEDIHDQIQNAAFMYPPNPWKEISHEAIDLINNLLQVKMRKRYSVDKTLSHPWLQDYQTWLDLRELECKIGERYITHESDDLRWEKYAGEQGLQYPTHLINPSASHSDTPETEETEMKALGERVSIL
# [9] = biological target: T2, Serine/threonine-protein kinase D1 (Homo sapiens); conditions: at 1 µM
# [10] = biological target: T3, Serine/threonine-protein kinase D2 (Homo sapiens) (UniProt Q9BZL6); conditions: at 0.1 µM
# T3 sequence (whole entry): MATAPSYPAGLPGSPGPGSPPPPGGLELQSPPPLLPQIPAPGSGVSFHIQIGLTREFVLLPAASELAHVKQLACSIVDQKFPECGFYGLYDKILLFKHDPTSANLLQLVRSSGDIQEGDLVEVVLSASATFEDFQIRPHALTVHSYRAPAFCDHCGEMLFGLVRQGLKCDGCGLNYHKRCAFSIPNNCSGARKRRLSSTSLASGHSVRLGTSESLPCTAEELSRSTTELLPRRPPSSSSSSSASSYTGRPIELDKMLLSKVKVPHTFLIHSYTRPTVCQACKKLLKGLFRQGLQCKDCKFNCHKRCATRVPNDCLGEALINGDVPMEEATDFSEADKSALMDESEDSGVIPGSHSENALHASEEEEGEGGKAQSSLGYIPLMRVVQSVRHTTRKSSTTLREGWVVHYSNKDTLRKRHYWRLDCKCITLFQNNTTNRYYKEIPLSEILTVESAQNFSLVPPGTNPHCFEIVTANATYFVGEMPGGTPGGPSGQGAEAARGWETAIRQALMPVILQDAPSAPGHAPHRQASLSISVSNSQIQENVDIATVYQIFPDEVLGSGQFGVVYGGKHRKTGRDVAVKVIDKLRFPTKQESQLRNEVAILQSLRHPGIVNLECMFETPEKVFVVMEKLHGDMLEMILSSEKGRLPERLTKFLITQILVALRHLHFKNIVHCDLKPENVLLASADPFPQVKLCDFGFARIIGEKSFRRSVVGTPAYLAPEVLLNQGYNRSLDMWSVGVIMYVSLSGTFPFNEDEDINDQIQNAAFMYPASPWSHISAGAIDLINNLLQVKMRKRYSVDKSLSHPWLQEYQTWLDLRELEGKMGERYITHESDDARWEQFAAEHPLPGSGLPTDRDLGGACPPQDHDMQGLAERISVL
# [11] = biological target: T3, Serine/threonine-protein kinase D2 (Homo sapiens); conditions: at 1 µM
# [12] = biological target: T4, Serine/threonine-protein kinase D3 (Homo sapiens) (UniProt O94806); conditions: at 0.1 µM
# T4 sequence (whole entry): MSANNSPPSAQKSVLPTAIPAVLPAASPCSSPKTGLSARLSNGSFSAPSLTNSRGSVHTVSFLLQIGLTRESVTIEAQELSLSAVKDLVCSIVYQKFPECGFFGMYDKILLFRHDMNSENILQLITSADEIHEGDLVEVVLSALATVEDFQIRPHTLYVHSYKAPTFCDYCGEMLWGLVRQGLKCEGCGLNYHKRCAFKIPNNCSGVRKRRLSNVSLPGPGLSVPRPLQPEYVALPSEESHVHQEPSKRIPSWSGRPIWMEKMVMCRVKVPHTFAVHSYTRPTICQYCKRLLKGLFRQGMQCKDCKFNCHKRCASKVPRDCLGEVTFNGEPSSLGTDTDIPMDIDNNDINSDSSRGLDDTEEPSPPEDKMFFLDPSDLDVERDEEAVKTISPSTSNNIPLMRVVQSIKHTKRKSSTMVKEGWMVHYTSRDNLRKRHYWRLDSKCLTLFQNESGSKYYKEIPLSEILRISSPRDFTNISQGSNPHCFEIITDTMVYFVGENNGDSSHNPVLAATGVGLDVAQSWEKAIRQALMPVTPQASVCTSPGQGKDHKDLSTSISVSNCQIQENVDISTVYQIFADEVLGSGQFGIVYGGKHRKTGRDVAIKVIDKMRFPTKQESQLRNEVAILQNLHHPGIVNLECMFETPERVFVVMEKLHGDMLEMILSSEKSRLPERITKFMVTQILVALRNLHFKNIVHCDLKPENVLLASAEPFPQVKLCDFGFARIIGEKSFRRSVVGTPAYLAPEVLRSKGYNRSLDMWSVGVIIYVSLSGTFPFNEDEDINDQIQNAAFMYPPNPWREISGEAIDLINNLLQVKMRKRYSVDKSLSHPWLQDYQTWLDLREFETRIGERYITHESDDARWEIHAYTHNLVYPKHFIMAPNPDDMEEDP
# [13] = biological target: T4, Serine/threonine-protein kinase D3 (Homo sapiens); conditions: at 1 µM
# [14] = biological target: T5, cGMP-dependent protein kinase 1 (Homo sapiens) (UniProt Q13976); conditions: at 0.1 µM
# T5 sequence (whole entry): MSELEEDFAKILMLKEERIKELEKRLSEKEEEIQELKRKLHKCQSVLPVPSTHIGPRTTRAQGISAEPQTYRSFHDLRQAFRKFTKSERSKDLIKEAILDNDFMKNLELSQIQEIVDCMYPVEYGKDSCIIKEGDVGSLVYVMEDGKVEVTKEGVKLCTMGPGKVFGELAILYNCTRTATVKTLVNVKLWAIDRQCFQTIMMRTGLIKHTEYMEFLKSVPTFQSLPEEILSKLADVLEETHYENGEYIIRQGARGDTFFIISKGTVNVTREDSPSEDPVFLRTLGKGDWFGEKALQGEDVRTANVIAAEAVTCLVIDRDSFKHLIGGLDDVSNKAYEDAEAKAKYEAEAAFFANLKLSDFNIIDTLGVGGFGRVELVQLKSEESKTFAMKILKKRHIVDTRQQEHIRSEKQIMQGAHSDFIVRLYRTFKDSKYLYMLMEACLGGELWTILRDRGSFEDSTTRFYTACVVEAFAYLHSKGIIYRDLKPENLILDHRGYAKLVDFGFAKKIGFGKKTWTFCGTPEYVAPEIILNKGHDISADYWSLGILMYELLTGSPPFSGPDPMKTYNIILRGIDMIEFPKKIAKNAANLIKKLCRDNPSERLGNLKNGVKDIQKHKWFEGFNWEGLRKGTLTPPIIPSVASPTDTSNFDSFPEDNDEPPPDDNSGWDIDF
# [15] = biological target: T5, cGMP-dependent protein kinase 1 (Homo sapiens); conditions: at 1 µM
# [16] = biological target: T6, cGMP-dependent protein kinase 2 (Homo sapiens) (UniProt Q13237); conditions: at 0.1 µM
# T6 sequence (whole entry): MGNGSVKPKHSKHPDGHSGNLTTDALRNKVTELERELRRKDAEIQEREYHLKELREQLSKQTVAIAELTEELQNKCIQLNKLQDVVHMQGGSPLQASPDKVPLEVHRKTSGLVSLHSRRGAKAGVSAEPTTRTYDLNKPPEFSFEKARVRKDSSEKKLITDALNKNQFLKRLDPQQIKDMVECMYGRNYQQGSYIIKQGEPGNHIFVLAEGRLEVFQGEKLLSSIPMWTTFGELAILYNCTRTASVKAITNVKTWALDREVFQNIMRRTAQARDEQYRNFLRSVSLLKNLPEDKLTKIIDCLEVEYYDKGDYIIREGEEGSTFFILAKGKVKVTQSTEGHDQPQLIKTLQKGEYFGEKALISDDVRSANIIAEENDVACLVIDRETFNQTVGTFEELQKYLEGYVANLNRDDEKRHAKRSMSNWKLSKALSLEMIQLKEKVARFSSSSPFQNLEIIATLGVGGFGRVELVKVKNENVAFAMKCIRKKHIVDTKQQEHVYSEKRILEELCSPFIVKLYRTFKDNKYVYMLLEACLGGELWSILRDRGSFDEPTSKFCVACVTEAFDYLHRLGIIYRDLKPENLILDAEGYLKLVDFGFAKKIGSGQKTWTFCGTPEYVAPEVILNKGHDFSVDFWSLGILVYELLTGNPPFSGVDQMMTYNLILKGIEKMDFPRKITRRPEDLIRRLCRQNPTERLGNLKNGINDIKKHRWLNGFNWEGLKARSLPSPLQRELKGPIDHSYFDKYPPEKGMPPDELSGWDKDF
# [17] = biological target: T6, cGMP-dependent protein kinase 2 (Homo sapiens); conditions: at 1 µM
# [18] = biological target: T7, cAMP-dependent protein kinase catalytic subunit PRKX (Homo sapiens) (UniProt P51817); conditions: at 0.1 µM
# T7 sequence (whole entry): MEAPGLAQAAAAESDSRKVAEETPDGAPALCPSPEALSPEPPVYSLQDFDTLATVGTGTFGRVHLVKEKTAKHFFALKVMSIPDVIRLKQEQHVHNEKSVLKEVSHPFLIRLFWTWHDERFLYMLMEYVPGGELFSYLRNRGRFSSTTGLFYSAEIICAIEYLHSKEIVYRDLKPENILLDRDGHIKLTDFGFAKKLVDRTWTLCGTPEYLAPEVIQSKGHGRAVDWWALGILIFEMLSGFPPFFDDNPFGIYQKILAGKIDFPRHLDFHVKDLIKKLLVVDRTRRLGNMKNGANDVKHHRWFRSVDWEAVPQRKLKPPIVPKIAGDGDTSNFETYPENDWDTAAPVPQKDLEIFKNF
# [19] = biological target: T7, cAMP-dependent protein kinase catalytic subunit PRKX (Homo sapiens); conditions: at 1 µM
# [20] = biological target: Rho-associated protein kinase 1 (Homo sapiens) (UniProt Q13464); conditions: at 0.1 µM;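 note: values are mean percent inhibition of ROCK1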
# Sequence of Rho-associated protein kinase 1 (Homo sapiens) (Q13464 2-1354 limits assumed): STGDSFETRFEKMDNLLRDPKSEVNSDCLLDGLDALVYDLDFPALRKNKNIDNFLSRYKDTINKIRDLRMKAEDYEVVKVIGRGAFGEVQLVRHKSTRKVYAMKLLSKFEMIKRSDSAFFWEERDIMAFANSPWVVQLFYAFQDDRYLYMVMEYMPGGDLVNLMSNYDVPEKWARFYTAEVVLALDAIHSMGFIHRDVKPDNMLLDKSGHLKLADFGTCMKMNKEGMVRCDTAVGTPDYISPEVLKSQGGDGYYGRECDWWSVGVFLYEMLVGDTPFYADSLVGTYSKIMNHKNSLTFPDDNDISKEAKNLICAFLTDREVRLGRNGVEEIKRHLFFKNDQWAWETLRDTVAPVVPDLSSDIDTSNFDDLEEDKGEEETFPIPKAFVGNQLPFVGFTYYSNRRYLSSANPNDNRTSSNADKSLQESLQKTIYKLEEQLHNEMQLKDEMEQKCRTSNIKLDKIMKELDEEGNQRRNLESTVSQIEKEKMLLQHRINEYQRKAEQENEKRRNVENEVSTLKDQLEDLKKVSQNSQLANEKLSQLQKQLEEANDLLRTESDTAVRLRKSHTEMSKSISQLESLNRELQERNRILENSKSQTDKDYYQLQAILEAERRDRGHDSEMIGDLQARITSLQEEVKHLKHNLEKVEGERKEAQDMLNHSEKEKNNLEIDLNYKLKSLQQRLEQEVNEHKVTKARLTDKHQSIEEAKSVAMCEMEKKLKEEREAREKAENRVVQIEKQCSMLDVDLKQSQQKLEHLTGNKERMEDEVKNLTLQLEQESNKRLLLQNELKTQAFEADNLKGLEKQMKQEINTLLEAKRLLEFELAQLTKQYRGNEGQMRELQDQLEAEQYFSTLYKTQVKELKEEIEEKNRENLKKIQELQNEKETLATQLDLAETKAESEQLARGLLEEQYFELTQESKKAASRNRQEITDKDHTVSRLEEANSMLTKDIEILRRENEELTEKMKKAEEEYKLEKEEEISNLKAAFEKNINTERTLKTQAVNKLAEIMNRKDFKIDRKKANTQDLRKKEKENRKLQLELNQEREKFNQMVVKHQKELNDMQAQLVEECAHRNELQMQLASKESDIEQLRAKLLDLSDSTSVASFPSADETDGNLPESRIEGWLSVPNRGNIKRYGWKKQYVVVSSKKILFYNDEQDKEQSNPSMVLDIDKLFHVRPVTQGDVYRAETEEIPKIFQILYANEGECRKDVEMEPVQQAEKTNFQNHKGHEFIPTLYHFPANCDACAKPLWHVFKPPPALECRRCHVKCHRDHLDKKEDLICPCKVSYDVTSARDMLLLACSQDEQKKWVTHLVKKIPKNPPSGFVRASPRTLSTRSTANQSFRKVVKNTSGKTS
# Sequence of Protein kinase C beta type (Homo sapiens) (P05771 2-671 limits assumed): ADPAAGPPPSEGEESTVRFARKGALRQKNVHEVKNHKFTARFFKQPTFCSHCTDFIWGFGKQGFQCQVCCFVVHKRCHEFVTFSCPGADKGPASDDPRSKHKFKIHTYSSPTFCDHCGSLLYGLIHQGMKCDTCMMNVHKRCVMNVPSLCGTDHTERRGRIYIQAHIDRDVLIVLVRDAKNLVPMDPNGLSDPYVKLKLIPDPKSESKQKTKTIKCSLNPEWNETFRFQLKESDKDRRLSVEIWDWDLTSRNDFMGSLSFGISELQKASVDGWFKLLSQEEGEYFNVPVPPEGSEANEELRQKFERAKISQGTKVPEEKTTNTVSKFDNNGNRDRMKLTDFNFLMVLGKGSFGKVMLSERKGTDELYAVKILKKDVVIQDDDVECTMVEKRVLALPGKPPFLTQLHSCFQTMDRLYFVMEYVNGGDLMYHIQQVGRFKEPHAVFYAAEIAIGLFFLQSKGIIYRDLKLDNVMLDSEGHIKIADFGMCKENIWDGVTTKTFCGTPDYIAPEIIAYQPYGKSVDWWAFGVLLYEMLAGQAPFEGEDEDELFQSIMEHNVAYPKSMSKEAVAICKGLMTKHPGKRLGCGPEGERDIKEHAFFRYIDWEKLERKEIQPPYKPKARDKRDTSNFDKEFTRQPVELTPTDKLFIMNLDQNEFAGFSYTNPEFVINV
# Sequence of Protein kinase C theta type (Homo sapiens) (Q04759 whole entry, looked up): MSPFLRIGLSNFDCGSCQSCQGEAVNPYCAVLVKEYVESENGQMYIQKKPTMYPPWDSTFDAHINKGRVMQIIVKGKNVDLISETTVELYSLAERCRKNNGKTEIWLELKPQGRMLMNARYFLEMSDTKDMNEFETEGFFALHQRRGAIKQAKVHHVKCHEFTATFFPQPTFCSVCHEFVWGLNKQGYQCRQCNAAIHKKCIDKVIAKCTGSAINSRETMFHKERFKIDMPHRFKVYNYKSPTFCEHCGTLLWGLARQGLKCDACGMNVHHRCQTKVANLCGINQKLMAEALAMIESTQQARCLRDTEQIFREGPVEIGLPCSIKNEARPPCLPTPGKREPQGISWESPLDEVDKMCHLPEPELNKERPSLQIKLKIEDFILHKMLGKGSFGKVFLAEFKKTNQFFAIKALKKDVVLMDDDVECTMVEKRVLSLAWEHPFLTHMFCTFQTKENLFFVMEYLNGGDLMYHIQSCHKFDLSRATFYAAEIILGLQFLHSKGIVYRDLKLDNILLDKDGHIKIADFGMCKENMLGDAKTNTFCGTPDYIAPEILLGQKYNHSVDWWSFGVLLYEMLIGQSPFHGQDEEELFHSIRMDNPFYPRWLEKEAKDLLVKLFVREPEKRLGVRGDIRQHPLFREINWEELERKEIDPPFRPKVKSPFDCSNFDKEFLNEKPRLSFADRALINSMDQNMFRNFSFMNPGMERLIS
Compound,inhibition [1] [%],inhibition [2] [%],inhibition [3] [%],inhibition [4] [%],inhibition [5] [%],inhibition [6] [%],inhibition [7] [%],inhibition [8] [%],inhibition [9] [%],inhibition [10] [%],inhibition [11] [%],inhibition [12] [%],inhibition [13] [%],inhibition [14] [%],inhibition [15] [%],inhibition [16] [%],inhibition [17] [%],inhibition [18] [%],inhibition [19] [%],inhibition [20] [%]
O=C1Nc2ccc(-c3cccnc3)cc2C1=Cc1cc(Br)c(O)c(Br)c1,6.29,1.6,3.35,1.77,2.57,0.86,1.44,2.94,4.25,3.88,4.38,4.62,5.23,4.28,11,2.46,4.63,1.55,-0.22,1.68
Cc1ccc2c(-c3ccnc(Nc4cccc(C(F)(F)F)c4)n3)c(-c3ccccc3)nn2n1,5.36,1.34,1.37,2.13,3.7,1.37,5,7.68,39.8,12.8,56.8,11.6,51.5,3.11,5.07,3.26,4.35,2.65,2.54,3.08
Cc1ccc2c(-c3ccnc(Nc4ccc5c(c4)OCCO5)n3)c(-c3ccc(C(F)(F)F)cc3)nn2n1,3.76,0.29,1.15,1.61,2.73,0.24,2.06,1.11,3.32,2.13,2.37,1.2,2.26,3.03,3.63,2.95,2.42,6.47,6.18,0.76
CN(C)CCCn1c(-c2nonc2N)nc2cnccc21,4.25,2.62,3.77,2.2,1.32,2.32,4.48,3.41,7.59,4.15,5.95,4.93,7.35,3.68,4.99,2.51,5.66,1.48,3.97,5.96
